From PubChem BioAssay (NCI)
“And” between values parts separate entries of the source, which are not always exact repeats. Equal entries are not always repeated. This is part of a sample that, as a whole, favours compounds with a hit. Of some 83,000 tested, about 20% had one in any assay.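 Single-dose data. Exposure time 48 hours. Values below 10 considered active.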

Columns and labels:
Assay in all cases: NCI-60 one-dose screen, 48 h (100 = growth as untreated, 0 = no growth, -100 = all killed)
Settings in all cases: 10 µM unless noted
NCI-H23 lung = test system: NCI-H23 lung
NCI-H226 lung = test system: NCI-H226 lung
NCI-H322M lung = test system: NCI-H322M lung
HOP-62 NSCLC = test system: HOP-62 NSCLC
NCI-H460 lung = test system: NCI-H460 lung
HOP-92 NSCLC = test system: HOP-92 NSCLC
NCI-H522 lung = test system: NCI-H522 lung
A549/ATCC NSCLC = test system: A549/ATCC NSCLC
786-0 renal = test system: 786-0 renal
COLO 205 colon = test system: COLO 205 colon

Measured: growth

COc1ccccc1OCC(O)CO (stereo not given)
inactive: NCI-H23 lung 106% and 103% | NCI-H226 lung 102% and 94.6% | NCI-H322M lung 75.7% and 115% | HOP-62 NSCLC 96.8% and 121% | NCI-H460 lung 105% and 113% | HOP-92 NSCLC 90% | NCI-H522 lung 98.6% and 106% | A549/ATCC NSCLC 96.6% | 786-0 renal 97.6% and 102% | COLO 205 colon 116%

CC1(C)CC(=O)NC1=O
inactive: NCI-H23 lung 96.5% | NCI-H226 lung 99.6% | NCI-H322M lung 94.2% | HOP-62 NSCLC 101% | NCI-H460 lung 108% | HOP-92 NSCLC 114% | NCI-H522 lung 96.8% | A549/ATCC NSCLC 99.3% | 786-0 renal 97.6% | COLO 205 colon 113%

CCOC(=O)c1ccc(C(=N)N)cc1
inactive: NCI-H23 lung 99% | NCI-H226 lung 106% | NCI-H322M lung 117% | HOP-62 NSCLC 108% | NCI-H460 lung 103% | HOP-92 NSCLC 80.2% | NCI-H522 lung 102% | A549/ATCC NSCLC 107% | 786-0 renal 106% | COLO 205 colon 114%

CCN(CC)C(=S)SCCO
inactive: NCI-H23 lung 93.3% | NCI-H226 lung 99.3% | NCI-H322M lung 97.1% | HOP-62 NSCLC 104% | NCI-H460 lung 104% | HOP-92 NSCLC 109% | NCI-H522 lung 95.5% | A549/ATCC NSCLC 99.3% | 786-0 renal 104% | COLO 205 colon 114%

COC(=O)C(Cc1cn(C(C)=O)c2ccccc12)P(=O)(OC)OC (stereo not given)
inactive: NCI-H23 lung 98.5% | NCI-H226 lung 91.5% | NCI-H322M lung 101% | HOP-62 NSCLC 93.3% | NCI-H460 lung 98.1% | HOP-92 NSCLC 98.8% | NCI-H522 lung 103% | A549/ATCC NSCLC 106% | 786-0 renal 105% | COLO 205 colon 105%

C/C(=C\c1ccccc1)C(O)C(=O)c1nc2ccc([N+](=O)[O-])cc2[nH]c1=O (stereo not given)
inactive: NCI-H23 lung 104% | NCI-H226 lung 88% | NCI-H322M lung 90.3% | HOP-62 NSCLC 81.4% | NCI-H460 lung 94.7% | HOP-92 NSCLC 78.9% | NCI-H522 lung 48.1% | A549/ATCC NSCLC 85.7% | 786-0 renal 101% | COLO 205 colon 111%

C=CCN1C(=O)c2ccccc2C1=O
inactive: NCI-H23 lung 103% | NCI-H226 lung 101% | NCI-H322M lung 102% | HOP-62 NSCLC 104% | NCI-H460 lung 101% | HOP-92 NSCLC 80.9% | NCI-H522 lung 86% | A549/ATCC NSCLC 100% | 786-0 renal 103% | COLO 205 colon 98.4%

N=c1sc2ccccc2n1CC(=O)O
inactive: NCI-H23 lung 108% | NCI-H226 lung 98.1% | NCI-H322M lung 103% | HOP-62 NSCLC 88.8% | NCI-H460 lung 109% | HOP-92 NSCLC 82.1% | NCI-H522 lung 87.1% | A549/ATCC NSCLC 83.7% | 786-0 renal 101% | COLO 205 colon 106%

O=C(O)C(Cc1ccc(OS(=O)(=O)Cc2ccccc2)cc1)NS(=O)(=O)Cc1ccccc1 (stereo not given)
inactive: NCI-H23 lung 105% and 112% | NCI-H226 lung 108% and 109% | NCI-H322M lung 119% and 127% | HOP-62 NSCLC 105% and 118% | NCI-H460 lung 106% and 119% | HOP-92 NSCLC 135% and 102% | NCI-H522 lung 96.6% | A549/ATCC NSCLC 101% and 105% | 786-0 renal 98.9% and 114% | COLO 205 colon 114%

COC(=O)c1nc(N)nc(C(=O)OC)c1C(=O)c1ccc(F)cc1
inactive: NCI-H23 lung 105% | NCI-H226 lung 110% | NCI-H322M lung 108% | HOP-62 NSCLC 113% | NCI-H460 lung 117% | HOP-92 NSCLC 101% | NCI-H522 lung 103% | A549/ATCC NSCLC 114% | 786-0 renal 108% | COLO 205 colon 117%

C/C(CC(C)C)=N/NC(N)=S
inactive: NCI-H23 lung 88.8% | NCI-H226 lung 85.8% | NCI-H322M lung 96.9% | HOP-62 NSCLC 99.4% | NCI-H460 lung 102% | HOP-92 NSCLC 78.2% | NCI-H522 lung 95.2% | A549/ATCC NSCLC 83.6% | 786-0 renal 107% | COLO 205 colon 102%

CN(C)CC(CN(C)C)C(O)c1ccccc1 (stereo not given)
inactive: NCI-H23 lung 106% | NCI-H226 lung 96.6% | NCI-H322M lung 103% | HOP-62 NSCLC 91.4% | NCI-H460 lung 112% | HOP-92 NSCLC 97.9% | NCI-H522 lung 76.4% | A549/ATCC NSCLC 91.5% | 786-0 renal 96.6% | COLO 205 colon 110%

O=[N+]([O-])c1ccc(NC2CCCCC2)nc1
inactive: NCI-H23 lung 93.2% and 96.9% | NCI-H226 lung 113% and 92.4% | NCI-H322M lung 117% and 105% | HOP-62 NSCLC 94.8% and 101% | NCI-H460 lung 108% and 105% | HOP-92 NSCLC 114% and 81.8% | NCI-H522 lung 95.1% and 92.1% | A549/ATCC NSCLC 101% and 98.5% | 786-0 renal 103% | COLO 205 colon 108% and 102%

CCOC(=N)c1ccc(C(=N)OCC)cc1
inactive: NCI-H23 lung 101% | NCI-H226 lung 100% | NCI-H322M lung 113% | HOP-62 NSCLC 84.2% | NCI-H460 lung 111% | HOP-92 NSCLC 93% | NCI-H522 lung 97.3% | A549/ATCC NSCLC 99.7% | 786-0 renal 86.8% | COLO 205 colon 103%

S=c1ccc2ccccc2[nH]1
inactive: NCI-H23 lung 107% and 101% | NCI-H226 lung 90.2% and 104% | NCI-H322M lung 96.8% and 96.2% | HOP-62 NSCLC 92.2% and 93.3% | NCI-H460 lung 107% | HOP-92 NSCLC 86.5% and 94.5% | NCI-H522 lung 93.3% and 89.6% | A549/ATCC NSCLC 95.7% and 94.4% | 786-0 renal 107% and 106% | COLO 205 colon 94.3% and 114%

NCCSSC/C=C\CSSCCN
inactive: NCI-H23 lung 102% | NCI-H226 lung 90.1% | NCI-H322M lung 100% | HOP-62 NSCLC 98.4% | NCI-H460 lung 97.5% | HOP-92 NSCLC 84.6% | NCI-H522 lung 88.1% | A549/ATCC NSCLC 90.1% | 786-0 renal 99% | COLO 205 colon 113%

Nc1ccccc1SC1CC(=O)N(c2ccc(I)cc2)C1=O (stereo not given)
inactive: NCI-H23 lung 89.8% | NCI-H226 lung 102% | NCI-H322M lung 108% | HOP-62 NSCLC 80.5% | NCI-H460 lung 92.6% | HOP-92 NSCLC 100% | NCI-H522 lung 77.4% | A549/ATCC NSCLC 87.1% | 786-0 renal 105% | COLO 205 colon 95.3%

CCCC(=O)OCC(COC(=O)CCC)OC(=O)CCC
inactive: NCI-H23 lung 104% | NCI-H226 lung 94.5% | NCI-H322M lung 93.9% | HOP-62 NSCLC 98.6% | NCI-H460 lung 101% | HOP-92 NSCLC 87.3% | NCI-H522 lung 99.1% | A549/ATCC NSCLC 94.9% | 786-0 renal 102% | COLO 205 colon 111%

CCCCCc1cc[n+](CC(=O)c2ccccc2)cc1
inactive: NCI-H23 lung 96.6% and 92.6% | NCI-H226 lung 96.8% and 89% | NCI-H322M lung 92.4% and 96% | HOP-62 NSCLC 90.5% and 108% | NCI-H460 lung 76.7% and 95.4% | HOP-92 NSCLC 67.7% | NCI-H522 lung 95% and 99.3% | A549/ATCC NSCLC 84.1% and 101% | 786-0 renal 97% and 96.3% | COLO 205 colon 87.3% and 101%

COc1ccc(CCn2cnn3c(=O)c4ccccc4nc3c2=O)cc1OC
inactive: NCI-H23 lung 97.6% and 114% | NCI-H226 lung 94.7% and 97% | NCI-H322M lung 103% and 110% | HOP-62 NSCLC 112% and 104% | NCI-H460 lung 105% and 118% | HOP-92 NSCLC 93.6% and 88.7% | NCI-H522 lung 112% and 97.6% | A549/ATCC NSCLC 104% and 106% | 786-0 renal 95.2% and 108% | COLO 205 colon 104% and 117%

Cc1ccc(NC(=S)N/C=C(\c2ccccc2)S(=O)Cc2ccccc2)c(C)c1 (stereo not given)
inactive: NCI-H23 lung 99.7% | NCI-H226 lung 90.2% | NCI-H322M lung 94.8% | HOP-62 NSCLC 95.8% | NCI-H460 lung 101% | HOP-92 NSCLC 80.1% | NCI-H522 lung 90.5% | A549/ATCC NSCLC 97.7% | 786-0 renal 98.2% | COLO 205 colon 104%

CCCC(=O)Oc1ccc2ccccc2c1
inactive: NCI-H23 lung 98.7% | NCI-H226 lung 103% | NCI-H322M lung 109% | HOP-62 NSCLC 89.9% | NCI-H460 lung 98% | HOP-92 NSCLC 89.5% | NCI-H522 lung 96.8% | A549/ATCC NSCLC 97.3% | 786-0 renal 101% | COLO 205 colon 99.2%
